The full list was thinned out, with hits kept by preference.
YopH PTP inh – YopH tyrosine phosphatase inhibitors, primary screen, biochemical, fluorescence Ex485/Em525; YopH tyrosine phosphatase [Yersinia enterocolitica]; inhibition, % (test concentration not listed); 0.16% of 140,000 active; AID 898, 2007; in the data active means inhibition above about 50%
RmlCD inh 1536 – M. tuberculosis RmlC/RmlD coupled enzyme inhibitors, primary screen, biochemical, compound mixtures, 384-well, from 1536-well plates. dTDP-4-dehydrorhamnose reductase (Mycobacterium tuberculosis (strain ATCC 25618 / H37Rv)) …. RmlC+RmlD coupled enzyme assay, percent inhibition; primary screen in compound mixtures. inhibition, % at 3.6 µM. 0.03% of 160,000 active. AID 1533, 2009; in the data active means inhibition mostly above about 34%, no sharp cut-off
Target sequence (P9WH09 whole entry, looked up): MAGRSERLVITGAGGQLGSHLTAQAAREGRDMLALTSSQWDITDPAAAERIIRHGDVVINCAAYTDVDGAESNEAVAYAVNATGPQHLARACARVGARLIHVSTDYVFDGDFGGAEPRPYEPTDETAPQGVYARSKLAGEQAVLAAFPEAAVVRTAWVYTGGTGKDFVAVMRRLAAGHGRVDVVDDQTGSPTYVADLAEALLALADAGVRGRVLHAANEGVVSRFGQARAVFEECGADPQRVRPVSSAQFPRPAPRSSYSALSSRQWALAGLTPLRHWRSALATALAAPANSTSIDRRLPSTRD
Target sequence (P9WH11 whole entry, looked up): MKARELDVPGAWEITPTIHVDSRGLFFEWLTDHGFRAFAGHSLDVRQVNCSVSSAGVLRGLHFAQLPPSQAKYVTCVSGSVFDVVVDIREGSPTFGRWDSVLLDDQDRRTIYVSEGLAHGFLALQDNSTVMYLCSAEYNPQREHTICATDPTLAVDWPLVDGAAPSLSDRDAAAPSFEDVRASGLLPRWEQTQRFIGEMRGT
Each line names hits and unclear results; the compound was inactive in the other large screens.

CCOC(=O)Oc1ccc2oc(=O)cc(C)c2c1	YopH PTP inh 67
CCCN1C2CCCC1CC(NC(=O)Nc1ccc(C(C)C)cc1)C2 (stereo unspecified)	none (no result: RmlCD inh 1536)
COC(=O)/C(=C/Nc1cccc2ccccc12)[N+](=O)[O-]	RmlCD inh 1536 99.6
Cc1oc2c(CN3CCOCC3)c(O)ccc2c(=O)c1-c1ccccc1	RmlCD inh 1536 66
CCCCCCCc1n[nH]c(=S)n1Cc1ccccc1	none (no result: YopH PTP inh)
COc1cccc(-c2nc(CS(=O)(=O)CC(=O)N3CCN(C)CC3)c(C)o2)c1	none
O=C(C1=C(c2ccccc2)C(=O)c2ccccc2C1=O)c1ccccc1	none
Nc1nnc2c(n1)CCCC2	YopH PTP inh 52
CC(=O)NC1=C(NC2CCS(=O)(=O)C2)C(=O)c2ccccc2C1=O (stereo unspecified)	none
Cc1cc(C)n(-c2nc3sc4c(c3c(=O)[nH]2)CCCC4)n1	none
CCn1nnnc1-c1ccc(OC)c(S(=O)(=O)Nc2ccc(C(=O)OC)cc2)c1	none
CCOc1cc(CNc2ccc(N3CCCC3)cc2)cc(Cl)c1OC	YopH PTP inh 74.0 (no result: RmlCD inh 1536)
N#Cc1c(N)n(CCNC(=O)c2cccs2)c2nc3ccccc3nc12	YopH PTP inh 54 (no result: RmlCD inh 1536)
O=C1C(=O)c2c(C(=O)c3ccccc3)coc2-c2ccccc21	YopH PTP inh 74.9
O=C(O)c1ccc(NC2=C(N3CCOCC3)C(=O)c3ccccc3C2=O)cc1	YopH PTP inh 76
COc1ccc2c(c1)CCc1cc(C(=O)N3CCN(c4ccc(N5CCOCC5)nn4)CC3)sc1-2	YopH PTP inh 76
CCC(=O)N1CCc2cc(S(=O)(=O)CCC(=O)Nc3c(C)n(C)n(-c4ccccc4)c3=O)ccc21	none (no result: RmlCD inh 1536)
COC(=O)CSc1nnc(CNC(=O)c2ccccc2OC)n1C	none
O=C(C1CCCCC1)N1CCC(n2nnc3ccccc32)CC1	none
CCOC(=O)c1ccc(CC(=O)c2oc3cc(O)ccc3c2C)o1	none
O=C1C(=O)c2ccc(-c3ccccc3)cc2-c2ccccc21	YopH PTP inh 77 (no result: RmlCD inh 1536)
CCc1ccc(OCC(=O)N(C)C2CCS(=O)(=O)C2)cc1 (stereo unspecified)	none (no result: RmlCD inh 1536)
CCC(=O)Oc1ccc2c(C)c(Cl)c(=O)oc2c1	RmlCD inh 1536 43
Nc1ccc2c(c1)Cc1ccccc1-2	none
CCOc1cccc(NC(=O)c2cnccc2C(F)(F)F)c1	none (no result: YopH PTP inh)
Cc1cc(=O)oc2cc(NS(=O)(=O)c3ccccc3)ccc12	RmlCD inh 1536 43 (no result: YopH PTP inh)
CCOC(=O)CC(NC(=O)CCc1c(C)nc2nc(C)nn2c1C)c1ccc(C)cc1 (stereo unspecified)	none (no result: YopH PTP inh)
O=C(Nc1ccccc1)c1cnc[nH]1	none
COc1ccc(NC2=C(NCCO)C(=O)c3ccccc3C2=O)cc1	YopH PTP inh 77.5
CC(=O)Nc1nc(-c2ccccc2)ns1	none
Cc1cc(C)nc(NC(=O)c2ccc(C)c([N+](=O)[O-])c2)n1	none
CC1(C)Cc2nc3sc4c(N(CCO)CCO)nnnc4c3cc2CO1	none (no result: YopH PTP inh)
CN(O)/C=C1\C(=O)Nc2ccccc21	none (no result: RmlCD inh 1536)
COc1ccc2c(c1)CCc1c(C(=O)N3CCCCCC3)noc1-2	none
O=C(CSc1ncn[nH]1)c1ccc2c(c1)OCO2	YopH PTP inh 57.4
Cc1oc2c(c1C(=O)O)C(=O)c1ccccc1C2=O	none (no result: YopH PTP inh)
COC(=O)c1nc(-c2ccc3c(n2)C(=O)C(N)=C(OC)C3=O)c(N)c(-c2ccc(OC)c(OC)c2O)c1C	none (no result: YopH PTP inh)
COc1ccc(Oc2c(C)oc3c(CN4CCOCC4)c(O)ccc3c2=O)cc1	none
O=C1CC(=O)C(n2cncn2)C(c2ccc(Cl)cc2)C1 (stereo unspecified)	none
COC(=O)CN(c1c(C)cccc1C)S(C)(=O)=O	none
CC(=O)Nc1ccc(S(=O)(=O)N(C)CC(=O)OCC(=O)Nc2cccnc2Cl)cc1	none
COCCCn1c(=O)/c(=C\c2ccc(OC(F)F)c(OC)c2)s/c1=C(/C#N)C(=O)NCCOC	RmlCD inh 1536 66 (no result: YopH PTP inh)
Cc1cc(NNC(=O)c2ccccc2)nc(NNC(=O)c2ccccc2)n1	none (no result: YopH PTP inh)
COc1ccc(NCc2ccc([N+](=O)[O-])s2)cc1	none
CNC(=S)N/N=C/c1cc(Br)cc(Br)c1O	none
CC(=O)C(C(C)=O)C1(O)C(=O)c2ccccc2C1=O	YopH PTP inh 98.4
CC(=O)c1ccc(NC2=C(N3CCOCC3)C(=O)c3ccccc3C2=O)cc1	YopH PTP inh 99
COc1ccc(NC(=O)COC(=O)/C=C/c2ccccc2[N+](=O)[O-])cc1	none
O=C(NC1(O)C(=O)c2ccccc2C1=O)c1ccccc1	YopH PTP inh 102 (no result: RmlCD inh 1536)
O=[N+]([O-])c1ccc(-c2nnc(CNC3CCCC3)o2)cc1	none (no result: YopH PTP inh)
CN(CCCNC(=O)c1cc2c(=O)[nH]c3ccccc3c2n1C)Cc1ccccc1	none (no result: YopH PTP inh)
CN(C1=C(NC(=O)c2ccccc2)C(=O)c2ccccc2C1=O)C1CCS(=O)(=O)C1 (stereo unspecified)	YopH PTP inh 64.5 (no result: RmlCD inh 1536)
Cc1ccc2c(C)[nH]c(=O)cc2c1	YopH PTP inh 90 (no result: RmlCD inh 1536)
CCCc1nnc(NC(=O)c2ccc(N3C(=O)C4C5C=CC(C5)C4C3=O)cc2)s1 (stereo unspecified)	none (no result: RmlCD inh 1536)
CC(O)c1c(OCc2ccccc2)ncnc1OCc1ccccc1 (stereo unspecified)	none
CCCCSc1nc(C)cc(C)c1S(=O)(=O)c1ccccc1C	none
COc1ccc(-c2cc(=NCCC(=O)O)c3cc(C)ccc3o2)cc1	RmlCD inh 1536 31.7 (no result: YopH PTP inh)
O=c1nccc(Nc2ccccc2)[nH]1	none (no result: YopH PTP inh)
O=C(Nc1nnc(C(F)(F)F)s1)c1ccc(N2C(=O)C3C4C=CC(C4)C3C2=O)cc1 (stereo unspecified)	YopH PTP inh 97.6 (no result: RmlCD inh 1536)
CCOC(=O)N1CCN(c2cc(NCCC(=O)O)c3c4c(onc24)-c2ccccc2C3=O)CC1	YopH PTP inh 87
COC(=O)CSc1nnc(CNC(=O)c2cccc(C)c2)n1-c1ccccc1OC	YopH PTP inh 76 (no result: RmlCD inh 1536)
N#C/C(=C(/O)COC(=O)c1ccc(O)cc1)c1nc2ccccc2[nH]1	none (no result: YopH PTP inh)
CC(=O)Nc1ccc(/C=C/c2ccc3cccc([N+](=O)[O-])c3n2)cc1	none (no result: YopH PTP inh)
CSc1nsc(/C=C/Nc2ccc(Cl)cc2)c1C#N	YopH PTP inh 55.5 (no result: RmlCD inh 1536)
CC(=O)N(C)C1=C(N2CCOCC2)C(=O)c2ccccc2C1=O	none (no result: RmlCD inh 1536)
CC(=O)[C@@H]1[C@@H](C(=O)c2ccc(C)cc2)[C@]2(C(=O)Nc3ccccc32)[C@H]2C=Cc3cc(F)ccc3N12	none
CCN1C(=C2C(=O)c3ccccc3C2=O)C=Cc2ccccc21	none
CC(=O)N(C)C1=C(O)c2ccccc2C(=O)C1=O	none (no result: RmlCD inh 1536)
Cc1ccc(-c2cc(=O)[nH]c3ccccc23)cc1	none (no result: RmlCD inh 1536)
Cc1ccc(NC2=C(N3CCOCC3)C(=O)c3ccccc3C2=O)cc1	YopH PTP inh 89
COC1=C(Nc2ccc(OC)cc2)C(=O)c2ccccc2C1=O	none
CC(=O)N(C1=C(N2CCOCC2)C(=O)c2ccccc2C1=O)c1ccc(C(=O)O)cc1	none (no result: YopH PTP inh)
Oc1ccc(C=Nc2cccc3ncccc23)c(O)c1	none
O=C(O)CC(NCc1ccco1)C(=O)OCCc1ccccc1 (stereo unspecified)	none
Cc1onc(-c2c(Cl)cccc2Cl)c1C(=O)NCc1ccccn1	none
COc1ccc(C2=Nc3cccc4cccc(c34)N2)cc1	none
Cc1cccc(NC(=O)COc2ccc(Br)cc2/C=N/O)c1	none (no result: RmlCD inh 1536)
CN(C)c1cccc(C(=O)OCc2cc(=O)oc3cc(O)ccc23)c1	none
CC(=O)N1CCN(C(=S)Nc2ccc(Oc3ccccc3)cc2)CC1	none (no result: YopH PTP inh)

Screening results from PubChem BioAssay.
